TDP1 cell noCPT = qHTS for Inhibitors of human tyrosyl-DNA phosphodiesterase 1 (TDP1): qHTS in cells in absence of CPT; DT40 Tdp1-/- hTDP1 cells, no CPT, ATP luminescence, 48 h; Potency, µM (doses to about 46.2 µM), without a hit: at the highest dose activity change, negative = growth inhibition, actives largely listed as inhibitors; actives 15% (n = 420,000); AID 686978, 2013; also: potency is read from the fitted curve at half-maximal effect; nearly all actives have a fitted effect of over 55% in size
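No-CPT arm: Tdp1-/-;hTDP1 DT40 cells (400/well) plus compounds, incubated ≥48 hr at 37 °C. Readout CellTiter-Glo luminescence.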
HT1080 IDH1KD tx = qHTS for induction of synthetic lethality in tumor cells producing 2HG: qHTS for the HT-1080-IDH1KD cell line; Potency, µM (series often up to 46.1 µM), inactives show at the highest dose activity, negative = toxicity, actives largely listed as cytotoxic; actives 2% (n = 360,000); HT-1080 IDH1 knockdown viability, ATP luminescence, 48 h;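 also: potency is read from the fitted curve at half-maximal effect; 0% = DMSO wells and -100% = cell-free medium wells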
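% activity derives from luminescence (CellTiter-Glo), normalised to DMSO and no-cell wells. HT-1080-IDH1KD cells, 750/well, had 48 h compound exposure at 37 °C.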
IL1B secr inh = qHTS for Inhibitors of Inflammasome Signaling: IL-1-beta AlphaLISA Primary Screen | AID 743279, 2014 | actives 4.7% (n = 360,000) | THP-1 LPS/ATP IL-1B secretion, AlphaLISA, 16 h; hits give low values | activity change, % at 57.5 µM; in the data active = activity change below about -50%; inconclusive = mostly about -30% to -49%
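THP-1 cells pretreated 1 hr with compounds (up to 57.5 uM final), then stimulated with LPS (250 ng/mL final) plus ATP (1.25 mM final); secreted IL-1B measured by AlphaLISA after 16 hr, decreased signal indicating inhibition.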
HT1080-NT tox = qHTS for induction of synthetic lethality in tumor cells producing 2HG: qHTS for the HT-1080-NT fibrosarcoma cell line | actives 1.6% (n = 360,000) | Potency, µM (top dose mostly 46.1 µM), inactives show at the highest dose activity, negative = less viability, usual class: cytotoxic | HT-1080-NT fibrosarcoma viability, CellTiter-Glo ATP luminescence, 48 h;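 also: NT is the 2HG producing partner of a matched IDH1 knockdown line; potency is read from the fitted curve at half-maximal effect; 0% = DMSO-treated cells and -100% = media-only wells without cells; nearly all actives have a fitted effect of over 55% in size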
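Fibrosarcoma NT cells, 750 per well in 5% FBS RPMI, were exposed to compound for 48 hours. Viability: CellTiter-Glo luminescence.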
DT40 TDP1 CPT = qHTS for Inhibitors of human tyrosyl-DNA phosphodiesterase 1 (TDP1): qHTS in cells in presence of CPT. chicken DT40 Tdp1-/-;hTDP1 cells + 20 nM CPT, ATP luminescence, 48 h. Potency, µM (doses to about 46.2 µM), without a hit: top-dose activity change, negative = growth inhibition, actives largely listed as inhibitors. actives 12% (n = 420,000); also: potency is read from the fitted curve at half-maximal effect; nearly all actives have a fitted effect of over 55% in size
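Chicken DT40 Tdp1-/- cells complemented with human TDP1, 400 cells/well, exposed to compounds plus 20 nM camptothecin for at least 48 h at 37 C; viability read as ATP content by CellTiter-Glo luminescence.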
The depositor's hits bear a star; ? = inconclusive; / = not tested or not shown; [ ] = another dose, or the depositor's remark. Only some compounds are listed: those with a hit (about 19% of all), similar ones and a draw of the others. Unless noted, calls follow the shape of the dose curve; as a rule, active = well fitted curve in the direction sought with a large enough effect; inconclusive = small, poorly fitted or top-dose-only effect, or another doubt; inactive = no such curve, though single readings can be large; an effect the other way counts as inactive or inconclusive. Unless noted, % is scaled to controls: 0 for no effect and ±100 for the full control effect.

SMILES | TDP1 cell noCPT | HT1080 IDH1KD tx | IL1B secr inh | HT1080-NT tox | DT40 TDP1 CPT
CCOc1ccc2[nH]c(C)c(CN3CCOCC3)c(=O)c2c1 | -12% | -3% | -11 | 2% | -11%
c1ccc(CNc2ncnc3c2cnn3Cc2ccccc2)cc1 | 13µM* | 7.9µM* | -17 | 7.9µM* | 13µM*
CCN(C(=O)CSc1nc(C)nc2sc(C)c(C)c12)c1ccc(F)cc1 | ? | 1% | -18 | -5% | -29%
CN1CCCN(C(=O)[C@@H]2C[C@@H](Sc3nc4ccccc4[nH]3)CN2Cc2ccc(-c3ccccc3)cc2)CC1 | ? | / | / | / | 10%[9.04 µM]
CC[C@]12c3[nH]c4cc(-c5ccco5)ccc4c3CCN1C(=O)[C@@H](CC(=O)NCC13CC4CC(CC(C4)C1)C3)C[C@@H]2C(=O)N1CCN(C(=O)c2ccco2)CC1 | 21µM* | ? | -54* | ? | 9.2µM*
CCOC(=O)N1CCC(NC(=O)CC2C(=O)NCCN2Cc2ccccc2F)CC1 (stereo unspecified) | 14% | 17% | -1 | 11% | 10%
COc1cccc(NC(=O)c2oc3ccc(S(=O)(=O)N4CCCCCC4)cc3c2C)c1 | 18µM* | / | / | / | 18µM*
Cc1ccccc1N(C(=O)c1snc(C(N)=O)c1N)C(C(=O)NC1CCCCC1)c1ccc(O)cc1 (stereo unspecified) | ? | 9.2µM* | 0 | ? | ?
O=[N+]([O-])O[C@@H]1CO[C@H]2[C@@H]1OC[C@@H]2O | -12% | / | / | / | 12%
O=C1NC[C@@H](CCCCN2C[C@H](Cc3ccc(O)cc3)N(CCC3CCCCC3)C(=O)C2=O)N(Cc2ccccc2)C1=O | -16% | -23% | -6 | ? | 3%
COc1cccc(C(c2nnnn2Cc2ccco2)N2CCN(c3cccc(C)c3C)CC2)c1OC (stereo unspecified) | 26µM* | -12% | -2 | -8% | ?
CCCC(O)C(CC)CO (stereo unspecified) | -4% | / | / | / | 10%
CC1C(=O)OC2C(O)C34C5CC(C(C)(C)C)C36C(OC(=O)C6O)OC4(C(=O)O5)C12O (stereo unspecified) | -1% | / | / | / | -17%
Cc1ccc(CN2CCSc3ccc(C(=O)NCCCN4CCOCC4)cc32)cc1 | ? | ? | -51* | -12% | 21µM*
COc1ccc([N+](=O)[O-])cc1NC(=O)Cc1noc2ccccc12 | -1% | 4% | -10 | 19% | 7%
CCn1c(COc2ccc(C)cc2)nnc1SCC(=O)Nc1cc(OC)ccc1OC | 21µM* | -13% | -5 | 5% | ?
N#CC(=C1C=CC(=NO)C(Cl)=C1)c1ccccc1 | 1.3µM* | 5.8µM* | -98* | 7.3µM* | 0.65µM*
O=C(Nc1ccc(N2CCN(C(=O)c3ccccc3)CC2)cc1)c1cccnc1 | -19% | 3% | -58* | 24% | -18%
Cc1ccc2nc(-c3ccc(NC(=O)CN4C(=O)NC(C)(c5ccc(OC(F)F)cc5)C4=O)cc3)sc2c1 (stereo unspecified) | 23µM* | ? | -5 | ? | 15µM*
Fc1cccc(/C=C2\CCCC3=C2NC(=S)NC3c2cccc(F)c2)c1 (stereo unspecified) | 21µM* | -9% | -12 | -18% | ?
CN(C(=O)COC(=O)/C=C/c1cn(-c2ccccc2)nc1-c1ccc2c(c1)OCCO2)C1CCS(=O)(=O)C1 (stereo unspecified) | 15µM* | -2% | ? | -3% | ?
O=C(COc1ccccc1)NCC(=O)N/N=C/c1cccs1 | 0% | 1% | -1 | 5% | -25%
CCCCOc1ccc(CNC(=O)Cc2ccc(NC(=O)N3CCCCc4ccccc43)cc2)cc1 | 16µM* | / | / | / | 15µM*
O=C(Nc1ccc(C(=O)OC[C@@H]2CCCN3CCCC[C@H]23)cc1)c1cccc(Br)c1 | 18µM* | -6% | -6 | -11% | ?
CNc1oc(/C=C/c2cc(OC)c(OC)c(OC)c2)nc1C#N | 23µM* | / | / | / | ?
SMILES | TDP1 cell noCPT | HT1080 IDH1KD tx | IL1B secr inh | HT1080-NT tox | DT40 TDP1 CPT
CCCC1=C(C(=O)OCC)C(c2ccco2)C(C#N)=C(N)O1 (stereo unspecified) | 4% | -7% | ? | -5% | ?
COc1cc(C#Cc2c(-c3cncn3C)n(C)c3ccc(Br)cc23)cc(OC)c1 | 18µM* | ? | 0 | ? | ?
Cc1ccc(N2CCN(C(=S)Nc3ccccc3C)CC2)cc1 | 0% | 7% | 0 | 3% | 6%
Cc1ccc2cc(CN(Cc3ccco3)C(=S)NCC3CCCO3)c(=O)[nH]c2c1 (stereo unspecified) | 21µM* | -9% | -7 | 0% | ?
CN1C[C@@H]2[C@@H]3C(=O)N(C)C(=O)[C@@H]3[C@](C)(C1=O)N2C(=O)c1ccc(C(C)(C)C)cc1 | -15% | 14% | 0 | 5% | -11%
CC1=NN(c2ccccc2)C(=O)C1C=Nc1ccccc1O (stereo unspecified) | 18µM* | ? | 167 | ? | ?
Cc1cccc(NC(=S)NNC(=O)c2ccccc2OC(F)F)c1 | 29µM* | -3% | -4 | 3% | 23µM*
CCCCn1c(SCC(N)=O)nc2c(sc3ccccc32)c1=O | ? | -9% | -21 | 22µM* | ?
CC(C)c1ccc(-c2nn(-c3ccccc3)cc2C(=O)NCC2CCCO2)cc1 (stereo unspecified) | ? | -30% | -80* | ? | -104%
Cc1c(Cc2ccccc2)c(=O)oc2cc(OCC(=O)NCC(O)c3ccccc3)ccc12 (stereo unspecified) | 18µM* | -4% | 10 | ? | ?
Nc1cccc2c1C(=O)N(C(=O)/C=C/c1cccc(F)c1)C2=O | ? | 16µM* | -70* | 18µM* | ?
C=C(C(=O)c1ccccc1)C(c1ccccc1)C(C)C(=O)c1ccccc1 (stereo unspecified) | ? | ? | -97* | ? | ?
COc1ccc(CC(=O)NNS(=O)(=O)c2ccccc2[N+](=O)[O-])cc1OC | -18% | 5% | -10 | 11% | 7%
COc1ccc(NC(=S)N2CCN(S(=O)(=O)c3ccc(F)cc3)CC2)cc1 | -1% | -7% | 20 | -11% | -24%
CCN1C(=O)[C@H]2[C@@H](c3ccc(-c4ccccc4)cc3)N[C@@](CC(C)C)(C(=O)OC)[C@H]2C1=O | 18µM* | 11% | -2 | 10% | 26µM*
O=C1NC(=O)C(=C2CCCCCC2)S1 | -5% | -8% | 11 | -1% | -25%
COc1ccc(F)cc1CSc1nnnn1-c1ccc(O)cc1 | ? | -24% | -15 | -29% | -19%
